Common to all, as to experiment: NCI-60 one-dose screen, 48 h (100 = growth as untreated, 0 = no growth, -100 = all killed)
The test system of one test is A549/ATCC NSCLC. Particulars: 10 µM unless noted.
The next test concerns DU-145 prostate. The following applies: 10 µM unless noted.
The next test relates to K-562 leukemia. Particulars: 10 µM unless noted.
In a further test the test system is RXF 393 renal. The following applies: 10 µM unless noted.
The subject of a further test is SF-295 CNS. The following applies: 10 µM unless noted.
The subject of the next test is UACC-257 melanoma. The following applies: 10 µM unless noted.
The test system of the next test is HT29 colon. The following applies: 10 µM unless noted.
The subject of a further test is SNB-75 CNS. Particulars: 10 µM unless noted.
The subject of the next test is SK-MEL-2 melanoma. Particulars: 10 µM unless noted.
A further test concerns ACHN renal. Particulars: 10 µM unless noted.
Another test relates to CAKI-1 renal. The following applies: 10 µM unless noted.
The test system of another test is A498 renal. The following applies: 10 µM unless noted.
For a further test, the system named is HL-60(TB) leukemia. Particulars: 10 µM unless noted.
In another test the test system is OVCAR-5 ovarian. The following applies: 10 µM unless noted.
Another test concerns OVCAR-4 ovarian. The following applies: 10 µM unless noted.
A further test has as its system SK-OV-3 ovarian. Particulars: 10 µM unless noted.
The next test concerns HS 578T breast. The following applies: 10 µM unless noted.
For another test, the system named is NCI/ADR-RES ovarian. Particulars: 10 µM unless noted.
Another test deals with T-47D breast. The following applies: 10 µM unless noted.
The subject of another test is BT-549 breast. Particulars: 10 µM.

Compounds without any hit were thinned out: in the full panel of roughly 83,000, 20% have a hit.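 Note: values are percent growth. 100 is the growth of untreated cells, values between 100 and 0 indicate rising inhibition; between -100 and 0 indicates cell death.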 Unmarked numbers belong to inactive results. Activity calls are given as the source filed them. How the source made its calls: active means growth percent below 10; inactive means the rest.

`Oc1ccc(O)c2c1C1(Cl)C(Cl)=C(Cl)C2(Cl)C1(Cl)Cl`: the growth was 46.1% with A549/ATCC NSCLC; 63.2% in the test on DU-145 prostate; 27.5% with K-562 leukemia; 29.8% in the test on RXF 393 renal; 21.7% with SF-295 CNS; 46.6% in the test on UACC-257 melanoma. The growth with HT29 colon was 66.4%; in the test with SNB-75 CNS, 31.6%; in the test with SK-MEL-2 melanoma it was 31.3%; in the test with ACHN renal it was 48.2%; with CAKI-1 renal, 34.6%; in the test with A498 renal it was 34.9%. Moreover, the growth with HL-60(TB) leukemia is 31%; in the test on OVCAR-5 ovarian it was 70.1%; in the test on OVCAR-4 ovarian, 54.1%; in the test on SK-OV-3 ovarian it was 66.9%; with HS 578T breast, 55.6%; in the test with NCI/ADR-RES ovarian, 40.5%. Moreover, the figures for the growth in the test on T-47D breast and in the test with BT-549 breast were 19.4% and 29.2%, respectively.

As for `CC(=O)N(C)C1=Nc2ccc(Cl)cc2C(c2ccccc2)=[N+]([O-])C1`, the growth was 106% in the test with A549/ATCC NSCLC; 115% with DU-145 prostate; 109% with K-562 leukemia; 109% in the test on RXF 393 renal; 107% in the test with SF-295 CNS; 95.7% with UACC-257 melanoma. Also, the growth is 104% in the test with HT29 colon; 95.9% in the test with SNB-75 CNS; 95.8% in the test on SK-MEL-2 melanoma; 98.7% with ACHN renal; 99.8% in the test on CAKI-1 renal; 106% in the test on A498 renal. The growth in the test on HL-60(TB) leukemia is 135%; with OVCAR-5 ovarian, 102%; with OVCAR-4 ovarian, 114%; in the test on SK-OV-3 ovarian, 102%; with HS 578T breast, 111%; with NCI/ADR-RES ovarian it was 111%. Further, the values for the growth with T-47D breast and with BT-549 breast were 94.9% and 106%, respectively.

Consider `O1[As]2O[As]3O[As]1O[As](O2)O3`, for which the growth with A549/ATCC NSCLC was 37.8%; in the test with RXF 393 renal it was -47.6% (active); in the test on SF-295 CNS, 4.61% (active); in the test with UACC-257 melanoma it was -22.1% (active); in the test with HT29 colon, -21.1% (active); in the test on SNB-75 CNS, -0.103% (active). The growth in the test on SK-MEL-2 melanoma was -34.8% (active); with ACHN renal it was 28%; with CAKI-1 renal, -20.2% (active); in the test on A498 renal, 2.98% (active); in the test with HL-60(TB) leukemia, 1.06% (active); with OVCAR-5 ovarian, 18.7%. Besides, the growth in the test with OVCAR-4 ovarian was 26.1%; in the test with SK-OV-3 ovarian, 38%; in the test on NCI/ADR-RES ovarian, 13.8%; in the test on T-47D breast it was 22.9%; in the test on BT-549 breast, -12.1% (active).

For `COc1ccc(C(c2ccc(OC)cc2)C(Cl)(Cl)Cl)cc1`, the growth was 94.6% with A549/ATCC NSCLC; 107% in the test on DU-145 prostate; 65.7% in the test with K-562 leukemia; 73.4% with RXF 393 renal; 102% in the test with SF-295 CNS; 78.8% in the test with UACC-257 melanoma. The growth is 78.3% in the test on HT29 colon; 77.4% in the test with SK-MEL-2 melanoma; 92.1% with ACHN renal; 68.4% in the test with CAKI-1 renal; 57.3% with A498 renal; 72.5% in the test with HL-60(TB) leukemia. Also, the growth is 91.9% with OVCAR-5 ovarian; 96.2% in the test on SK-OV-3 ovarian; 89.6% in the test with NCI/ADR-RES ovarian; 68.4% in the test on T-47D breast; 110% with BT-549 breast.

Take `COC(=O)C[Se]C(=O)c1ccccc1OC(C)=O`: the growth with A549/ATCC NSCLC was 33.7%; in the test with DU-145 prostate, 61.8%; in the test on K-562 leukemia, 79%; with RXF 393 renal, 78.9%; with SF-295 CNS, 53.3%; with UACC-257 melanoma it was 59.7%. Moreover, the growth in the test with HT29 colon was 33.2%; with SK-MEL-2 melanoma, 87.4%; with ACHN renal, 72%; in the test on CAKI-1 renal it was 87.8%; with HL-60(TB) leukemia, -4.01% (active); in the test on OVCAR-5 ovarian it was 38.6%. In addition, the growth with OVCAR-4 ovarian is 54.4%; in the test on SK-OV-3 ovarian, 221%; with HS 578T breast, 66.1%; in the test on NCI/ADR-RES ovarian, 24.2%; in the test on T-47D breast it was 84.5%; in the test on BT-549 breast, 71.9%.

For `[Cl][Hg][n]1cnc2c(Cl)c(Cl)c(Cl)cc21`, the growth in the test with A549/ATCC NSCLC is 86.7%; in the test on DU-145 prostate, 100%; in the test on K-562 leukemia, 96.5%; in the test with RXF 393 renal it was 140%; in the test on SF-295 CNS it was 96.1%; in the test on UACC-257 melanoma, 96.2%. In addition, the growth with HT29 colon is 81.2%; in the test on SNB-75 CNS, 104%; in the test with ACHN renal it was 97.9%; with CAKI-1 renal it was 103%; with A498 renal, 104%; in the test on HL-60(TB) leukemia, 99.9%. In addition, the growth in the test with OVCAR-5 ovarian is 132%; in the test with OVCAR-4 ovarian it was 109%; with SK-OV-3 ovarian, 113%; with HS 578T breast it was 79.5%; in the test with NCI/ADR-RES ovarian, 104%; in the test on T-47D breast, 72.2%. Further, the growth in the test on BT-549 breast is 112%.

For `O=C(O)c1[nH]c(=O)[nH]c(=O)c1F`, the growth in the test with A549/ATCC NSCLC was 90.1%; with DU-145 prostate, 96.6%; with K-562 leukemia, 107%; in the test on RXF 393 renal, 103%; in the test on SF-295 CNS, 89.2%; in the test with UACC-257 melanoma it was 103%. The growth with HT29 colon was 106%; in the test on SNB-75 CNS, 99%; with SK-MEL-2 melanoma it was 110%; in the test on ACHN renal, 77%; in the test on CAKI-1 renal, 66.8%; with A498 renal, 82.5%. In addition, the growth in the test with HL-60(TB) leukemia was 117%; in the test with OVCAR-5 ovarian, 104%; in the test on OVCAR-4 ovarian, 112%; in the test on SK-OV-3 ovarian, 112%; with HS 578T breast, 123%; in the test on NCI/ADR-RES ovarian it was 95%. For the same compound, the growth in the test with T-47D breast was 104%; with BT-549 breast, 111%.

`OC1(c2ccccc2F)c2ccccc2C2=NCCN21` (stereo unspecified): the growth in the test with A549/ATCC NSCLC is 114%; with DU-145 prostate, 113%; in the test on K-562 leukemia, 88.7%; in the test on RXF 393 renal, -10.4% (active); in the test with SF-295 CNS, 91.8%; in the test with UACC-257 melanoma, 111%. Further, the growth in the test on HT29 colon is 105%; with SNB-75 CNS it was 104%; in the test with SK-MEL-2 melanoma, 94.6%; in the test on ACHN renal, 114%; with CAKI-1 renal, 64.4%; with A498 renal, 105%. Also, the growth is 83.8% in the test with HL-60(TB) leukemia; 98.6% in the test on OVCAR-5 ovarian; 107% with OVCAR-4 ovarian; 105% with SK-OV-3 ovarian; 110% in the test with HS 578T breast; 86.6% with NCI/ADR-RES ovarian. In addition, the growth in the test with T-47D breast is 104%; with BT-549 breast, 110%.
